# From ChEMBL document CHEMBL1157539, “Thousands of chemical starting points for antimalarial lead identification” (Nature, 2010)
# Key:
# Type in all cases: functional
# Plasmodium falciparum [1] = test: GSK_TCMDC: Inhibition of Plasmodium falciparum 3D7 in whole red blood cells, using parasite LDH activity as an index of growth. Test compounds present at 2uM
# Plasmodium falciparum [2] = test: GSK_TCMDC: Inhibition of Plasmodium falciparum Dd2 in whole red blood cells, using parasite LDH activity as an index of growth. Test compounds present at 2uM
# HepG2 = test: GSK_TCMDC: Percent inhibition of human HepG2 cell line. Test compounds present at 10uM.
Compound,Inhibition (Plasmodium falciparum [1]) [%],Inhibition (Plasmodium falciparum [2]) [%],Inhibition (HepG2) [%]
COc1ccc2nccc([C@@H](O)CN3CCC(NC(=O)/C=C/c4c[nH]c5c(C)cccc45)CC3)c2c1,100,88,23
N=C(Nc1nc(-c2ccccn2)cc2ccccc12)c1cccc(Cl)c1,100,99,54
Cc1cc(N2CCCCC2)nc2ccc(NC(=O)c3cncc(Br)c3)cc12,100,86,0
COc1c(Br)cc(Br)cc1-c1ccc(CN2CC3CCC2CC3)[nH]1.Cl,98,100,91
COc1ccccc1N(C)CCNc1cc(C)nc(Nc2ccccc2)n1,96,13,10
CCC(CC)CN1C(=O)C(c2ccccc2)(c2ccccc2)N=C1N.O=CO,97,81,14
O=C(O)C(F)(F)F.c1ccc(CN2CCC(NCc3ccc(-c4ccc(CNC5CCCC5)cc4)cc3)CC2)cc1,100,98,24
CC(C)Cn1c(Sc2ccc(C#N)c([N+](=O)[O-])c2)nnc1-c1cccc(Cl)c1,98,95,24
N#Cc1ccc(N(CCOc2ccc(Cl)c(Cl)c2)Cc2ccccc2C(F)(F)F)cc1C(F)(F)F,90,57,13
Cc1cccc2nc(-c3ccc(-c4ccc(NC(=O)Nc5cccc(C#N)c5)cc4)s3)[nH]c12,100,100,33
O=C(Cn1c(SCc2cccc(F)c2F)cc(=O)c2ccccc21)N(CCCn1ccnc1)Cc1ccc(-c2ccc(C(F)(F)F)cc2)cc1,99,99,21
O=C(NC(=O)c1ccccc1)NC1CCN(c2ccnc3cc(Cl)ccc23)C1.O=C(O)C(F)(F)F (centres undefined),100,99,32
CCCCCCCc1c(C)nc2cc(OC)ccc2c1O,99,98,5
CCCCN(CCCC)CCC(O)C(=Cc1ccc(Cl)cc1Cl)c1ccc(C(F)(F)F)cc1N (centres undefined),100,99,0
Cl.Nc1ccc(Nc2ccnc3ccc(C(F)(F)F)cc23)cc1O,98,59,1
O=C(NC1CCCCC1)N(Cc1cccc(-c2cccc(CNC3CCCC3)c2)c1)C1CCN(Cc2ccccc2)CC1.O=C(O)C(F)(F)F,96,90,64
CCCCCN1CCCC(NS(=O)(=O)c2cccc(C(=O)Nc3cccc(C(F)(F)F)c3)c2)C1.O=C(O)C(F)(F)F (centres undefined),86,5,22
Cc1nc(N)nc(N)c1OCCCCCCOc1ccccc1.Cl,95,0,59
CN1CCN(CCNc2c3ccccc3nc3c2ccc2ccccc23)CC1.Cl,100,66,76
COc1cccc(NC(=O)Nc2ccc(Nc3nc(C)cc(N4CCCC4)n3)cc2)c1,100,100,28
Cc1ccc2nc(C)cc(N/N=C/c3ccccc3[N+](=O)[O-])c2c1,100,100,5

Compound,Inhibition (Plasmodium falciparum [1]) [%],Inhibition (Plasmodium falciparum [2]) [%],Inhibition (HepG2) [%]
CCNc1cc(C(=O)NC(Cc2ccccc2)C(O)CNC(C)(C)CCCC(C)C)c(F)c(N2CCCS2(=O)=O)c1.O=CO (centres undefined),98,97,0
COc1cc2nc(NCCCO)nc(Nc3ccc(Oc4ccccc4)cc3)c2cc1OC,100,100,24
Cc1cccc2nc(-c3ccc(-c4cccc(CN5CCN(c6ccc(C#N)cn6)CC5)c4)s3)[nH]c12.O=C(O)C(F)(F)F,85,8,37
O=[N+]([O-])c1ccc(C=NNc2nc3ccccc3[nH]2)cc1,100,98,11
Cc1cccc(C(=O)NC(NC(=S)Nc2ccc([N+](=O)[O-])cc2)C(Cl)(Cl)Cl)c1 (centres undefined),96,66,14
CC(=O)c1c(CC(=O)O)c2ccccc2n1O,98,0,16
COc1ccc(-c2nc(NC(=O)Cc3coc4cc(OC)ccc34)sc2C)cc1,100,77,9
COc1ccc(NC(=O)/C=C/c2ccccc2Cl)cc1OCCN1CCC(N2CCN(C)CC2)CC1,100,49,19
CN1CCN(CCCNCc2cccc(-c3ccc(CNCCc4ccccc4)cc3)c2)CC1.O=C(O)C(F)(F)F,100,20,36
Cc1ccc(Nc2nccc(NCC(O)c3cccc(C)c3)n2)cc1 (centres undefined),90,23,22
COc1ccc(-c2ccnc(-c3cccc(-c4ccccn4)n3)c2)cc1,97,84,44
COc1cc(OC)cc(C(=O)N2CCOC(CCN3CCC(c4ccccc4)CC3)(c3ccc(Cl)c(Cl)c3)C2)c1 (centres undefined),85,61,13
CCN(CC)CCNC(=O)c1ccc(NC(=O)c2cc3c(C)nn(-c4ccc(Cl)cc4)c3s2)cc1.Cl,95,78,24
OCCOCCNCc1cccc(C#Cc2cc3ncnc(Nc4ccc(OCc5cccc(F)c5)c(Cl)c4)c3s2)n1,96,46,35
O=C(O)C(F)(F)F.c1cc(CNCC2CCCO2)cc(-c2ccc(-c3nc4ccccc4[nH]3)s2)c1 (centres undefined),95,30,8
CN1CCC(NCc2cccc(-c3ccc(S(=O)(=O)NCc4ccccc4)cc3)c2)CC1.O=C(O)C(F)(F)F,100,93,61
O=[N+]([O-])c1ccc2nccnc2c1,97,0,0
NC(=O)c1ccccc1OCC(=O)Nc1cccc(-c2ccc(-c3nc4ccccc4[nH]3)cc2)c1,95,46,66
Cn1nc(-c2ccc(CN[C@@H]3CCc4ccc(O)cc43)cc2)c2cnc(NC3CCCC3)nc21,97,8,12
CN(C)c1ccc(-c2ccc(C(=O)NC3CCN(Cc4ccccc4F)CC3)s2)cc1.O=C(O)C(F)(F)F,88,19,30
Cc1cccc2nc(-c3cccc(-c4ccc(NC(=O)Cc5ccccn5)cc4)c3)[nH]c12,94,57,25

Compound,Inhibition (Plasmodium falciparum [1]) [%],Inhibition (Plasmodium falciparum [2]) [%],Inhibition (HepG2) [%]
COc1ccc2nccc([C@@H](O)CN3CCC(NC(=O)c4cccc(C(=O)c5ccccc5)c4)CC3)c2c1,99,99,13
Cc1nc(N)nc(N)c1-c1cc(Cl)c(N)c(Cl)c1,94,2,62
COc1ccc(CNCCCCCCNCc2ccc(OC)c3ccccc23)c2ccccc12.Cl,100,49,100
CN1C(=O)C(=NN=C(S)N2CCOCC2)c2ccccc21,95,54,57
Nc1ccc(-c2nc3cc(C4=N[C@H]5CCCC[C@H]5N4)ccc3o2)cc1[N+](=O)[O-],95,33,16
CN1Cc2ccc(NS(=O)(=O)c3ccc(-c4ccoc4)cc3)cc2C1.Cl,97,2,0
OC(CN1CCN(Cc2ccccc2)CC1)Cn1c(-c2ccccc2)c(-c2ccccc2)c2ccccc21 (centres undefined),98,97,0
O=C(c1ccccc1F)N(Cc1ccc(Cl)cc1)c1ccccn1,84,58,0
COc1ccc2c(N/N=C/c3cccc([N+](=O)[O-])c3)cc(C)nc2c1,100,97,18
CCN(CCN(C)C)Cc1ccc(-c2ccc(NS(=O)(=O)c3cccc4cccnc34)cc2)cc1.O=C(O)C(F)(F)F,91,57,16
NC(=O)COc1c(C2CCN(CCCCNC(=O)c3ccc(-c4ccc(Cl)cc4)c(O)c3)CC2)ccc2c1CCCC2,100,72,97
Cc1nc(C)c(-c2ccc(Br)cc2)c(O)c1Br,98,95,9
CCN1CCN(Cc2c(O)ccc3c(=O)c(Oc4cc(C)cc(C)c4)c(C(F)(F)F)oc23)CC1,96,90,6
CCN(CC)CCN(Cc1ccc(-c2ccc(C(F)(F)F)cc2)cc1)C(=O)Cn1c(SCc2ccc(F)cc2)cc(=O)c2ccccc21.O=C(O)C(O)C(O)C(=O)O,100,70,50
Cc1ccc(C2=NNC3(S2)C(=O)Nc2ccc(C)cc23)cc1 (centres undefined),95,89,35
Cn1cc(-c2ccccc2C(=O)O)c(=O)c2cc(Cl)ccc21,89,0,16
Fc1ccccc1COc1ccc(Nc2ncnc3ccc(I)cc23)cc1Cl,90,37,17
CCCCCCN1CCC(NCc2cccc3ccccc23)CC1.O=C(O)C(F)(F)F,95,12,21
Cl.NCc1ccc(-c2ccc3c(N)nccc3c2)cc1,100,92,28
COc1ccc2c(OC)ccc(CNCCCCCCNCc3ccc(OC)c4ccc(OC)cc34)c2c1.CS(=O)(=O)O,100,98,100
CCCCn1c(Sc2ccc(C#N)c([N+](=O)[O-])c2)nnc1-c1cc(OC)cc(OC)c1,94,70,7
